# hcDAF-12 act – H. contortus DAF-12 activation, primary screen; HEK293 hcDAF-12 lit1-tk-luc reporter, luminescence; 0% DMSO, 100% Δ7-dafachronic acid; activation, % at 6.8 µM; actives 1.4% (n = 370,000); AID 652067;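 active = activation above the mean of all tested compounds plus 3 SD, cut at about 5.5% in these data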;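 also: 100% = response to 3 µM Δ7-dafachronic acid high control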
# DAX1 inh-1 – DAX1 (NR0B1) inhibition, primary screen. HEK293T StAR-luciferase reporter, SF-1/DAX-1 repression relief. inhibition, % at 6.8 µM. actives 1.1% (n = 370,000);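 active = inhibition above the mean over all tested compounds plus 3 SD, cut at about 3.6% in these data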;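 also: 0% = DAX-1 cells with DMSO and 100% = cells lacking DAX-1 with DMSO; higher inhibition means more luminescence from relief of DAX-1 repression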
# Rev-erbA mod – Rev-erb alpha (human) modulation; Rev-erbα–FITC-DNA binding, fluorescence polarization, 90 min; activity, % at 10 µM; P20393; actives 0.79% (n = 370,000); AID 1259318;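 active = activity above about 14%, limit read from the data; passing the limit was not always enough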;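 also: 0% = DMSO wells with 35 nM protein and 100% = DMSO wells with 750 nM protein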
# Target sequence (P20393 whole entry, looked up): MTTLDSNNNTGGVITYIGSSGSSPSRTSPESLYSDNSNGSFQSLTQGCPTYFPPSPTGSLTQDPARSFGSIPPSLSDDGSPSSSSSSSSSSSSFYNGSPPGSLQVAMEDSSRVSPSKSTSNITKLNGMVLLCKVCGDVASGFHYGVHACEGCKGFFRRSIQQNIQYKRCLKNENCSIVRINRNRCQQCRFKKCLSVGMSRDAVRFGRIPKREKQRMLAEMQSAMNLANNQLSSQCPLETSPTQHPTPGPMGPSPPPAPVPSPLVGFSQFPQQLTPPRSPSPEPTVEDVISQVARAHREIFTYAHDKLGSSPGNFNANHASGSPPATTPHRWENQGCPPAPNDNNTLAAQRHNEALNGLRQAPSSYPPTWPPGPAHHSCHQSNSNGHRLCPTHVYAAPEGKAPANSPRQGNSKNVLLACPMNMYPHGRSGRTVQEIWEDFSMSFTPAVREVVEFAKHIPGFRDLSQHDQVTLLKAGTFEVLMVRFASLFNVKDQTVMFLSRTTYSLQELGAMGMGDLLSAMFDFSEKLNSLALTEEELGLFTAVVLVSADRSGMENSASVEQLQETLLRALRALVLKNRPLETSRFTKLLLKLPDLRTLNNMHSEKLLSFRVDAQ
# hgDAF-12 ag – hgDAF-12 agonism, primary luciferase screen; actives 1.8% (n = 370,000); HEK293 GAL4-hgDAF12 UAS-luciferase reporter, agonist luminescence; normalized to butyrate control; activation, % at 6.8 µM;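 active = activation above a cutoff set at the mean of all screened compounds plus 3 SD, cut at about 10% in these data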;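 also: 0% = DMSO wells and 100% = sodium butyrate wells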
# DAX1 inh-2 – inhibitors of human orphan nuclear receptor DAX1 (NR0B1) | P51843 | HEK293 Gal4-DAX1 luciferase reporter, luminescence | inhibition, % at 6.75 µM | actives 0.99% (n = 340,000);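 active = inhibition above the mean over all tested compounds plus 3 SD, cut at about 4.2% in these data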;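 also: 0% = DAX1-transfected cells with DMSO and 100% = empty-vector control cells with DMSO; inhibition shows as a rise in luminescence from relieved DAX1 repression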
# ssDAF-12 act – activators of S. stercoralis DAF-12 nuclear receptor | HEK293 ssDAF-12/GRIP1 lit1-tk-luc reporter, luminescence; % of 3 µM dafachronic acid response | activation, % at 6.8 µM | actives 1% (n = 370,000) | AID 652126;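 active = activation above the mean over all tested compounds plus 3 SD, cut at about 0.9% in these data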;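 also: 0% = DMSO-only wells and 100% = 3 µM delta7-dafachronic acid wells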
# Active calls of the source: *; / = no result shown. The list is not random: actives were taken first. Their share in the collection is about 4.8%.
SMILES,hcDAF-12 act,DAX1 inh-1,Rev-erbA mod,hgDAF-12 ag,DAX1 inh-2,ssDAF-12 act
Clc1cnc(N/N=C/c2cccs2)c(Cl)c1,1,2,-1,9,3,1.0*
O=C(CCc1ccccc1-c1ccccc1CCNC(=O)COCc1ccccc1)NCc1ccccc1,-1,-1,0,4,/,-1
O=C(CCn1c(=S)oc2ccccc21)Nc1cccc(O)c1,0,-1,2,3,-1,-2
O=C(c1cc(-c2ccc(F)cc2)on1)N1CCOCC1,3,2,7,13*,0,0
CCN(CC)CCCNC(=O)C(C)n1c2ccccc2c2nc(=O)cc(C)n21 (stereo unspecified),-1,1,2,-1,5.4*,-1
O=C(NCc1ccco1)c1ccc(Cn2c(=O)c3ccccc3n(Cc3ccc(Cl)cc3)c2=O)cc1,-2,0,7,-2,0,-2
CCCC[C@H]1C2CC(OC(=O)Nc3ccc(Cl)cc3)C(C2)[C@H]2CCCCN21 (stereo partly specified),-2,2,-4,2,/,-1
On1c(-c2ccc(Cl)cc2)nc2ccccc21,3,2,-5,11*,/,0
CN(C)c1ccc(C(=O)NN2C(=O)c3ccccc3C2=O)cc1,0,0,-4,11*,0,-1
CC(Sc1nnc(-c2ccco2)n1N)C(=O)NCC1CCCO1 (stereo unspecified),-1,-1,-5,1,0,-1
COc1ccc(/C=C/c2nc(-c3ccccc3O)n[nH]2)cc1OC,0,3,5,12*,2,-1
O=C(COC(=O)c1ccc2c(c1)OCO2)Nc1ccccc1OC(F)F,0,-2,2,2,-1,-1
c1ccc(-c2nc3ccccc3[nH]2)nc1,5,3,-6,10,1,1.3*
COc1ccc(OCC(=O)Nc2nc3c(s2)CCCC3)cc1,-1,1,-3,-2,0,0
CC(Sc1nnc(-c2ccc(OC(F)F)cc2)o1)C(=O)NCC1CCCO1 (stereo unspecified),2,1,3,-2,0,1.1*
O=C(NNC(=O)c1cc2cc(Br)ccc2oc1=O)c1ccc(O)cc1,1,0,5,-2,0,2.5*
COc1cccc(C(=O)N[C@H](C(=O)N2CCC[C@H]2C(=O)NCc2ccccc2)C(C)C)c1,1,-2,-3,2,/,-1
O=C(NC(=S)N1CCCc2ccccc21)c1ccc(Br)cc1,5.9*,0,2,3,0,-1
Cc1cc(=O)oc2c(C)c(OCC(=O)NCC3CCC(C(=O)O)CC3)ccc12 (stereo unspecified),1,1,-2,1,1,-1
COc1ccc2cc3c(N)nn(C(=O)c4cccc(F)c4)c3nc2c1,-2,1,-24,0,4.4*,-2
CC(C)CN1CCCC(N2CCN(c3cccc(Cl)c3)CC2)C1 (stereo unspecified),6.3*,0,-5,8,0,-1
Cc1cccc(NC(=O)c2ccc3c(c2)OCCO3)c1C,4,2,2,12*,0,0
CC(=O)c1ccc(N2CCN(S(=O)(=O)c3cc4[nH]c(=O)c(=O)[nH]c4cc3C)CC2)cc1,-2,1,1,11*,0,-1
C/C(Cc1ccccc1)=N\NC(=O)c1cccnc1,-3,0,-2,-1,0,0
CC(C)C[C@@H]1COc2cc(N3CCCC3)ccc2S(=O)(=O)N1,-1,-1,0,2,/,-1
SMILES,hcDAF-12 act,DAX1 inh-1,Rev-erbA mod,hgDAF-12 ag,DAX1 inh-2,ssDAF-12 act
O=C(NCc1ccccc1)[C@H]1CCCN1C(=O)[C@H]1CCCN1C(=O)c1ccccc1C(F)(F)F,1,1,-2,-1,/,-1
CN(CCCOC(=O)c1occ2ccccc12)C1CN(Cc2cn(Cc3ccccc3Cl)nn2)S(=O)(=O)C1 (stereo unspecified),-2,0,3,2,/,-2
CCn1c(C)nc2cc(C(=O)OC)ccc21,1,1,-1,2,0,-1
O=S(=O)(c1ccc(Cl)nc1)N1CCN(Cc2ccc3c(c2)OCO3)CC1,-2,0,-1,11*,2,-1
COc1ccc(-n2c(SCC(=O)Nc3ccccc3-c3ccccc3)nnc2-c2ccccn2)cc1,-1,0,-1,1,/,-2
Cc1ccc(NC(=O)Nc2ccc3c(c2)OCO3)nc1,0,2,3,13*,1,-1
O=C(Nc1ccc2[nH]ncc2c1)c1ccccc1Br,4,2,0,12*,1,-1
O=C(/C=C/c1ccccc1)NC1CC2CCC1C2 (stereo unspecified),1,1,1,7,0,-1

# Bioassay records (PubChem BioAssay)
